Experiment [1] can be described thus: rapamycin-like changes in RPL19A-GFP expression – cell-based, S. cerevisiae, multiplex flow cytometry, primary screen (AID 1862; in the data active = percent of DMSO control GFP below about 86%;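 also: lower values mimic rapamycin by blocking the RPL19A rise seen in DMSO cells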). To be noted: S. cerevisiae RPL19A-GFP strain, flow cytometry fluorescence, 3 h; at 10 µM; stronger effect = lower value.
The nature of experiment [2]: TOR pathway GLN3 branch reporter MEP2-GFP changes – S. cerevisiae, multiplex flow cytometry, primary screen (AID 1867;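 active = GFP response, as percent of the DMSO control, above the screen-wide mean plus 3 SD, about 139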;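 also: median GFP channel fluorescence of barcode-gated MEP2-GFP cells measured by flow cytometry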). As to conditions: S. cerevisiae MEP2-GFP strain, 3 h, at 10 µM, stronger effect = higher value. For orientation: Flow cytometry measures light scatter and fluorescence of single cells or particles in a stream.
A short description of experiment [3]: TOR pathway RTG branch CIT2 reporter changes – S. cerevisiae, GFP fusion, multiplex flow cytometry, primary screen (AID 1870;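 active = percent response above a set limit, the screen-wide mean plus 3 SD, cut at about 130% in these data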;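 also: barcoded CIT2-GFP strain pooled with four other GFP strains with rapamycin as positive control; median GFP fluorescence per well over plate mean of DMSO wells so 100% = DMSO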). As to conditions: S. cerevisiae CIT2-GFP expression, 3 h, at 10 µM, stronger effect = higher value.
The nature of experiment [4]: TOR pathway LAP4-GFP level changes – S. cerevisiae, multiplex flow cytometry, primary screen (AID 1873;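 active = GFP signal, as percent of the solvent control, above the screen mean plus 3 SD, about 149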). To be noted: S. cerevisiae LAP4-GFP expression, 3 h, at 10 µM, stronger effect = higher value.
Experiment [5] in a line: reduced mouse 2C T cell binding to pMHC/ICAM-1 vesicles – MLPCN validation set, flow cytometry, LFA-1/ICAM-1 modulator project, pilot screen (AID 2523;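 active = response below a set limit, under 55% cells CD8-positive and vesicle-bound, and CD8 cells' 90th-percentile brightness under 279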;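 as to vesicle binding response: mean PE anti-B7-1 fluorescence of CD8+ cells relative to row control; 100% = QL9-loaded vesicles with DMSO vehicle in the same plate row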). As to conditions: 2C mouse CD8+ T cells, at 7 µM, stronger effect = lower value; double positive events: measured here: CD8+/vesicle+ event percentage.
The target of experiment [6] is Integrin beta-1 (Homo sapiens) + Integrin alpha-4 (Homo sapiens) (UniProt P13612+P05556). Put plainly: alpha4beta1 integrin LIBS antibody binding reduction – U937 cells, HUTS-21 mAb, flow cytometry, validation set, VLA-4 allosteric modulator project, pilot screen (AID 2674;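 active = inhibition above 50%, about 3 SD of the validation set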;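 also: antibody binding induced by the VLA-4 ligand LDV present at three times its Kd; 0% = LDV ligand with antibody and no compound and 100% = antibody without LDV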). To be noted: HUTS-21 LIBS mAb binding, at 6.7 µM, stronger effect = higher value.
Chain of Integrin beta-1 (Homo sapiens) + Integrin alpha-4 (Homo sapiens) (P05556 whole entry, looked up): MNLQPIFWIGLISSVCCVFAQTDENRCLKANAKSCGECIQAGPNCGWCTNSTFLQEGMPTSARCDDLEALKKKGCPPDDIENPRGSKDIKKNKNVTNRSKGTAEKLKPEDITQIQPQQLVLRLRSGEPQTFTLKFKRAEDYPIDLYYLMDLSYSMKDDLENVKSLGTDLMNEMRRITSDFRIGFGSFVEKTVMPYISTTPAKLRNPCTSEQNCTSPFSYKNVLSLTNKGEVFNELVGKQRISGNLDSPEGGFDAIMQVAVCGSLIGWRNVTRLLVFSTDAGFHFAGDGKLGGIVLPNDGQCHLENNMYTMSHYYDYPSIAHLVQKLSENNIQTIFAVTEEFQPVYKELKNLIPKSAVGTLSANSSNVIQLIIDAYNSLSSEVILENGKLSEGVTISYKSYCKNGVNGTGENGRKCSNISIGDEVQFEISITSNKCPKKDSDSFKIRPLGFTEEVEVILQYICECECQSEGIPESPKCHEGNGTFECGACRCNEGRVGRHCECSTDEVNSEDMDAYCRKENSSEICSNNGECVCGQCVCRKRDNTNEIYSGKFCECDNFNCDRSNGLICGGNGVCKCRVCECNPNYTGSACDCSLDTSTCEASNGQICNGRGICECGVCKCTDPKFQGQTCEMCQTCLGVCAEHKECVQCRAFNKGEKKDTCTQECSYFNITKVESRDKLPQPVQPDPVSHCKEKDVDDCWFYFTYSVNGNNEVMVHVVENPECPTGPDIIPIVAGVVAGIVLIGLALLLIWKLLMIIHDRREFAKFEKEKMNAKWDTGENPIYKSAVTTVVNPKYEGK
Chain of Integrin beta-1 (Homo sapiens) + Integrin alpha-4 (Homo sapiens) (P13612 whole entry, looked up): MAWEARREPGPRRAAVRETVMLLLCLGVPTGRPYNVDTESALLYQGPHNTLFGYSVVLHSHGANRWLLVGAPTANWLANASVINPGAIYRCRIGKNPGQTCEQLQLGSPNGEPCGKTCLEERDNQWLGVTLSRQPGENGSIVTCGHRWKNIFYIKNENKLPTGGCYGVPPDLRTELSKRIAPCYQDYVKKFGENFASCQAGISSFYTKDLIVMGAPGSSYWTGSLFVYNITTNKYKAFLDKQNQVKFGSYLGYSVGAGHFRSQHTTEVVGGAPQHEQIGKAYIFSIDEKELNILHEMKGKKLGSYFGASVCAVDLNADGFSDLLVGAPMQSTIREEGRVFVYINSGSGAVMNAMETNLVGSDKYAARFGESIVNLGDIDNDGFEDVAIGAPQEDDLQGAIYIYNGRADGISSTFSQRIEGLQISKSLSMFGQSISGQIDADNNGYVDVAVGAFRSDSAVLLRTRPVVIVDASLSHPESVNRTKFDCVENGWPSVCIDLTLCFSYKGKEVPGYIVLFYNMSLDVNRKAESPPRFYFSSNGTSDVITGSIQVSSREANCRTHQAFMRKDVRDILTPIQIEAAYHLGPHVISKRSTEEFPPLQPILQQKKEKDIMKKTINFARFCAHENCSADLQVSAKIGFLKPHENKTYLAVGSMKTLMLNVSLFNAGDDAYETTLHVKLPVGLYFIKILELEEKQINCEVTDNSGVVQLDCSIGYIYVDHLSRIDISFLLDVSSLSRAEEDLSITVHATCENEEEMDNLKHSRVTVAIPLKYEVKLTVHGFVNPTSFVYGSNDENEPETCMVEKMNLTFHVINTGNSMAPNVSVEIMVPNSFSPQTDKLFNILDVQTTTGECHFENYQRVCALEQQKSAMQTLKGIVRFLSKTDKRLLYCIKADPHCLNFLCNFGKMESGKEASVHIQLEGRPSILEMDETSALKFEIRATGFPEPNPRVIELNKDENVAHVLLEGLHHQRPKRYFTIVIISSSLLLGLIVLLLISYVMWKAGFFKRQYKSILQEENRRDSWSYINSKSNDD
Experiment [7] can be described thus: calorie-restriction mimetic ROS inhibitors, yeast – validation compound set, pilot screen (AID 2706;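 active = superoxide response below 65% of plate, a cut near 3 SD across the whole screen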;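 also: yeast exposed to compound for one week at 30 degrees C before staining; 100% = mean of all compound wells on the same plate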). As to conditions: S. cerevisiae aging, superoxide DHE fluorescence; at 10 µM; stronger effect = lower value.
Experiment [8] concerns the target Beta-adrenergic receptor kinase 1 (Homo sapiens) (UniProt P25098). Description: GRK2 binders displacing RNA aptamer, biochemical, validation, human GRK2, bead flow cytometry (AID 488806;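 active = aptamer binding inhibition above 30%, about 3 SD of noise from non-fluorescent compounds; inactive = inhibition at or below 30%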). To be noted: bead-bound GRK2, FAM-aptamer displacement, at 10 µM, stronger effect = higher value.
Experiment [9] has as its target Beta-2 adrenergic receptor (Homo sapiens) (UniProt P07550). Description: agonist-induced loss of surface beta2AR – cell-based, FAP fluorogen, flow cytometry, validation set, pilot screen (AID 504459;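 active = percent response above 42, roughly 3 SD of non-fluorescent test compounds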;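 also: agonist-driven loss of surface beta2AR via internalization measured by FAP dye flow cytometry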). As to conditions: Am2.2-beta2AR cells, at 10 µM, stronger effect = higher value.
The target of experiment [10] is AP-2 complex subunit beta (Homo sapiens) (UniProt P63010). Description: beta-arrestin/AP2 interaction blockers – biochemical, validation set, GST-AP2 beads, flow cytometry, pilot screen (AID 504541;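 active = inhibition above 54%, about 3 SD of non-fluorescent compounds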;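 also: AP2 carries R879A mutation and is captured from E. coli lysate; bead-bound FITC arrestin peptide fluorescence measuring arrestin peptide binding to AP2; 0% = DMSO wells and 100% = excess unlabeled arrestin peptide control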). To be noted: FITC arrestin peptide, at 10 µM, stronger effect = higher value.
The nature of experiment [11]: cytosolic pH regulators acting via V-ATPase – S. cerevisiae, pHLuorin, HTS validation (AID 504600; in the data active = response above about 15%;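 also: plate controls were DMSO for no effect and reference compound for full effect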). As to conditions: V-ATPase proton transport, at 10 µM, stronger effect = higher value.
Experiment [12] deals with anti-desmoglein-3 scFv antibody binding to human DSG3. Description: blockers of pathogenic pemphigus antibody–desmoglein-3 binding – biochemical, validation compound set, bead-based, flow cytometry, pilot screen (AID 588368;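 active = binding below the plate cutoff, the plate median minus 3 SD, with a reading above zero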;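 also: signal is the median channel fluorescence of bead-bound GFP antibody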). To be noted: Protein G beads, DSG3-Fc, scFv-GFP binding, at 10 µM, stronger effect = lower value.
The test system of experiment [13] is Botulinum neurotoxin type F light chain protease (Clostridium botulinum). Description: Clostridium botulinum type F light chain protease inhibitors, microsphere substrate cleavage, validation (AID 588459; call rule not given here). To be noted: multiplex microsphere protease substrate cleavage assay, flow cytometry; at 10 µM; stronger effect = higher value.
Experiment [14] concerns the target Botulinum neurotoxin type A (Clostridium botulinum) (UniProt P0DPI0). Description: BoNT/A light chain protease inhibitors, biochemical, multiplex microsphere flow cytometry, validation set (AID 588460; call rule not given here). As to conditions: at 10 µM, stronger effect = higher value.
Experiment [15] concerns the target Lethal factor (Bacillus anthracis) (UniProt P15917). Put plainly: Bacillus anthracis lethal factor inhibition, microsphere flow cytometry protease assay, validation at 10 µM (AID 588461; call rule not given here). To be noted: multiplex microsphere protease cleavage assay, stronger effect = higher value.
Experiment [16] in a line: Nile Red efflux blockade in pump-expressing yeast – validation compound set, multiplex, phenotypic, pilot screen (AID 588506;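 active = efflux inhibition above 0.42, the validation set average plus 4 SD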;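 also: Nile Red retained in cells so higher fluorescence means more efflux inhibition; 0 = negative control wells and 1 = enniatin B 25 µM full block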). To be noted: S. cerevisiae pump-expressing triplex, Nile Red efflux flow cytometry; at 10 µM; stronger effect = higher value.
Experiment [17] deals with ATP-binding cassette sub-family B member 6 (Homo sapiens) (UniProt Q9NP58). Description: blockers of ABCB6-driven porphyrin uptake – K562-ABCB6 cells, flow cytometry, validation set, pilot screen (AID 588550;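 active = inhibition above the screen-wide mean plus 3 SD, about 51%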;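 also: 0% = DMSO wells and 100% = benzethonium chloride 70 µM positive control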). To be noted: K562-ABCB6 porphyrin accumulation, 1 h, at 10 µM, stronger effect = higher value.
Chain of ATP-binding cassette sub-family B member 6 (Homo sapiens) (Q9NP58 whole entry, looked up): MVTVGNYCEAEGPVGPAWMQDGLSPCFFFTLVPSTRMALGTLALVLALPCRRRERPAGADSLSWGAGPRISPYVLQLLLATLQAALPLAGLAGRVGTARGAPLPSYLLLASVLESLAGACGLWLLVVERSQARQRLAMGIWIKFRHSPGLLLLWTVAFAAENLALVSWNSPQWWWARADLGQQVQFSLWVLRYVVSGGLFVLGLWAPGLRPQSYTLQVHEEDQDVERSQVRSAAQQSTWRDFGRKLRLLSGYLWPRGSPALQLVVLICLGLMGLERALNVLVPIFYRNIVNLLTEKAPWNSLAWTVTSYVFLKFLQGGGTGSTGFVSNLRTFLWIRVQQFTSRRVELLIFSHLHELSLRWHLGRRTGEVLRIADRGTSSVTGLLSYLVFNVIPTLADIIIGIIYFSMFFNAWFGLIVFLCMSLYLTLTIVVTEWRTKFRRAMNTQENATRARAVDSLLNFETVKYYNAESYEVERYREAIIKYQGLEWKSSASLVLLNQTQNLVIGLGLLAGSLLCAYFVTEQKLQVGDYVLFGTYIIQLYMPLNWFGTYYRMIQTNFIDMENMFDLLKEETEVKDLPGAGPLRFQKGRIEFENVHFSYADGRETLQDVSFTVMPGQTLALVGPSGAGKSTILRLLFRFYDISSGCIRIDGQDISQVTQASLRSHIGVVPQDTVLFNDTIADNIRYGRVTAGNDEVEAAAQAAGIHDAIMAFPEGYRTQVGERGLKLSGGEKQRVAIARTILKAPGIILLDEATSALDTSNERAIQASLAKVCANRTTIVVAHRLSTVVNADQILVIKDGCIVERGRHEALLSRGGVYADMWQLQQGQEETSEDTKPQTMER
Experiment [18] in a line: AML differentiation inducers, ER-HoxA9 marrow cells – cell-based, GFP/MAC1 double positive, flow cytometry, validation set, primary screen (AID 588685;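 active = differentiation response of at least 50%, scaled between solvent and reference control, from cells with both markers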;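 also: compound exposure lasts four days before antibody staining and flow analysis; 0% = DMSO wells and 100% = 5 µM fulvestrant positive control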). As to conditions: stronger effect = higher value.
Experiment [19] is described as follows: hit retest on RPL19A-GFP reporter strain – cell-based, S. cerevisiae, flow cytometry, cherry picks, mother/daughter gates, confirmation (AID 2270;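 active = GFP response below 50% of the DMSO control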). As to conditions: 3 h, at 10 µM, stronger effect = lower value, 100 = same GFP as DMSO wells.
Experiment [20] is described as follows: yeast TOR pathway reporter LAP4-GFP change – cell-based, cherry picks, flow cytometry, mother/daughter gates, confirmation (AID 2271;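 active = GFP response above 150% of the DMSO control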;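 also: ratio of sample to DMSO plate mean so 100% equals DMSO level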). As to conditions: S. cerevisiae LAP4-GFP strain, 3 h, at 10 µM, stronger effect = higher value.
Experiment [21] can be described thus: TOR pathway reporter MEP2-GFP, retest of hits – S. cerevisiae, flow cytometry GFP, cherry picks, confirmation (AID 2272;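 active = GFP response above 150% of the DMSO control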;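 also: ratio of well signal to plate DMSO mean so 100% equals DMSO level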). To be noted: S. cerevisiae MEP2-GFP strain, 3 h, at 10 µM, stronger effect = higher value.
Experiment [22] in a line: yeast AGP1-GFP fluorescence change, single-dose – cell-based, flow cytometry, S. cerevisiae, cherry picks, confirmation (AID 2273).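 Also: median GFP channel fluorescence over the whole cell population gate.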 To be noted: S. cerevisiae AGP1-GFP strain, 3 h, at 10 µM.
Experiment [23] is described as follows: TOR pathway CIT2 reporter hit retest – S. cerevisiae, GFP fusion, cherry picks, mother/daughter gates, confirmation (AID 2274). To be noted: S. cerevisiae CIT2-GFP strain, flow cytometry, 3 h, at 10 µM, stronger effect = higher value.
[24] abbreviates: measured here: daughter cell gate.
Setting [25] is: measured here: mother cell gate.
Setting [26] is: measured here: daughter cell gate response.
[27] abbreviates: measured here: mother cell gate response.

Inconclusive results are not listed. Activity calls are given as the source filed them.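 The calls were made as follows, unless noted: active = GFP response above 150% of the DMSO level; inconclusive = fewer than 70 events counted for a yeast strain; inactive = the rest.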

Chain of Beta-2 adrenergic receptor (Homo sapiens) (P07550 whole entry, looked up): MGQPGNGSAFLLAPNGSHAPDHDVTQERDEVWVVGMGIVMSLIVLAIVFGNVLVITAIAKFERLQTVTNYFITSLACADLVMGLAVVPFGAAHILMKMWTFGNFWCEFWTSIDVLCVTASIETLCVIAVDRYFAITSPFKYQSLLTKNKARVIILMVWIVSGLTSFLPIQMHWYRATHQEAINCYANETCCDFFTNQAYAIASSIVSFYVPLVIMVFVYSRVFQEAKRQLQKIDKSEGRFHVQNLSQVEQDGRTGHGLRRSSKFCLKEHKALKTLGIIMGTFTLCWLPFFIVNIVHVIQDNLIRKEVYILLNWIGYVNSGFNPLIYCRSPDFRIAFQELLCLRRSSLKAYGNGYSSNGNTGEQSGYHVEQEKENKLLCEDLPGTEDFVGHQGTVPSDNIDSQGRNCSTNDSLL
Chain of Beta-adrenergic receptor kinase 1 (Homo sapiens) (P25098 whole entry, looked up): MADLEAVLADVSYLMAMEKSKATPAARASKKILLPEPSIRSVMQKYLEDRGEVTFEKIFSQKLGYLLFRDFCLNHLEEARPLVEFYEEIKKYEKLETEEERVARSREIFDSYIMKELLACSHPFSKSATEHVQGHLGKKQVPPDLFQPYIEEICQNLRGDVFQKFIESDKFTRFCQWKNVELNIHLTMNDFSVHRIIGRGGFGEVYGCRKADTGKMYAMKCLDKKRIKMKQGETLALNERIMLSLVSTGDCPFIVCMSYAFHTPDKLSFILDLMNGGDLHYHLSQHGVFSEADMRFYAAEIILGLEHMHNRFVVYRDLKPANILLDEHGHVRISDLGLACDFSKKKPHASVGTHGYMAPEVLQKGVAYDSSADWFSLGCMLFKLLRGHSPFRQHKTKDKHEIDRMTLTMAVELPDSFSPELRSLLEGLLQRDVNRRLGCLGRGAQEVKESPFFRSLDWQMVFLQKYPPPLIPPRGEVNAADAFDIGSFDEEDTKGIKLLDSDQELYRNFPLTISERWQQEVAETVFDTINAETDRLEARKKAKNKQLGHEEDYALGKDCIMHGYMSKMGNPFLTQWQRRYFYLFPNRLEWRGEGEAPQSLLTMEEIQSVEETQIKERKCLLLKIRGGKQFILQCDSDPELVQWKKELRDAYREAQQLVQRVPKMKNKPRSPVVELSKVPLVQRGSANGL
Chain of Botulinum neurotoxin type A (Clostridium botulinum) (P0DPI0 whole entry, looked up): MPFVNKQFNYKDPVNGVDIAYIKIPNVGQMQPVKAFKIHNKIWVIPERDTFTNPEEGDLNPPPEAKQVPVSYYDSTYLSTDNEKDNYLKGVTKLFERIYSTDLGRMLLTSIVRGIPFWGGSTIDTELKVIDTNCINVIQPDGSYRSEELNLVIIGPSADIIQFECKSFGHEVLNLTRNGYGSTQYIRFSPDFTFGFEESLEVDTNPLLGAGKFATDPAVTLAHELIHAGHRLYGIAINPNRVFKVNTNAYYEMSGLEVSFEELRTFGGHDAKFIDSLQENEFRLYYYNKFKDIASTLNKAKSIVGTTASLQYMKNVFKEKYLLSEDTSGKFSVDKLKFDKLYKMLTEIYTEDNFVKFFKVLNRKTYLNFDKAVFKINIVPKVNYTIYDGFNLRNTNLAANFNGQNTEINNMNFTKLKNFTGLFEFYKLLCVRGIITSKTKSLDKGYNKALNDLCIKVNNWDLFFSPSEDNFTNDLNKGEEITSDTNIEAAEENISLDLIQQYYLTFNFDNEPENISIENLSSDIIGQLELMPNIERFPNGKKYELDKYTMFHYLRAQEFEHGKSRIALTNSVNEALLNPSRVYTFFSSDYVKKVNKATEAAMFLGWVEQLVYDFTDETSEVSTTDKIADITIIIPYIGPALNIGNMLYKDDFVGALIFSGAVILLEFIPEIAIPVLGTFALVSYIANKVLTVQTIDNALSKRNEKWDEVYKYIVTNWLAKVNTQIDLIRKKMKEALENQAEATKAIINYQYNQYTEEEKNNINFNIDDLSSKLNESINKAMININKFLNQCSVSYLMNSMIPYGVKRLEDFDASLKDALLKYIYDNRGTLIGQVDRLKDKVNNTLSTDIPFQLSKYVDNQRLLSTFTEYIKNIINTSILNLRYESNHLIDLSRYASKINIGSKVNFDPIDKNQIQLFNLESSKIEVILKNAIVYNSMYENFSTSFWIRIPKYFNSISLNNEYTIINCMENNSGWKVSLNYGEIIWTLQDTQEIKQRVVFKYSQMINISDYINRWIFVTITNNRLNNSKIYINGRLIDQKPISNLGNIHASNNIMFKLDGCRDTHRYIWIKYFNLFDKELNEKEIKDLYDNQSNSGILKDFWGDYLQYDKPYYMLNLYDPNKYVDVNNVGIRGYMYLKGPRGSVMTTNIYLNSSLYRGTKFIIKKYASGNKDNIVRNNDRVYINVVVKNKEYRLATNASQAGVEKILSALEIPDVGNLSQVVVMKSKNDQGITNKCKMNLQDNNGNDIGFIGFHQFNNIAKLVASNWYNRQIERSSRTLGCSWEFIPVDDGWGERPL

Regarding `Fc1ccc(C(OCCN2CCCC2)c2ccc(Br)cc2)cc1` (configuration not stated), the percent of DMSO control GFP in experiment [1] is 98.8% (inactive). The GFP response vs DMSO is 98.5% (inactive) in experiment [2] and 109% (inactive) in [4]. In addition, in experiment [3], the percent response of DMSO control was 93.9% (inactive). The same molecule registered a double positive events in [5] of 69.4%. Also, the vesicle binding response in experiment [5] was 310% (inactive). The inhibition is -4.52% (inactive) in experiment [6]; -3.21% (inactive) in [10]; 5.6% (inactive) in [13]; -0.6% (inactive) in experiment [14]; 3% (inactive) in [15]; 7% (inactive) in experiment [17]. Also, the superoxide response (% of plate) in experiment [7] was 94.6% (inactive). Further, in experiment [8], the aptamer binding inhibition was -9% (inactive). The response is 11.4% (inactive) in experiment [9] and 0.75% (inactive) in [11]. Moreover, in experiment [12], the binding (% of control) is 103% (inactive). In addition, the efflux inhibition (fraction of control) in experiment [16] is 0.84 (active). Moreover, the differentiation response in experiment [18] was 16.8% (inactive).
As to `O=C1NC(=O)N(CCc2ccc(F)cc2)C(=O)/C1=C/c1cccs1`, the GFP response vs DMSO is 97% (inactive) in experiment [19], 95% in experiment [19] (setting [24]), 94.1% in experiment [19] (setting [25]) and 94.4% (inactive) in experiment [21]. The GFP response relative to DMSO in [20] was 152% (active); in experiment [20] (setting [26]) it was 142%; in [20] (setting [27]), 155%. The GFP response, % of DMSO in [22] is 101% (inactive); in experiment [23], 81% (inactive); in [23] (setting [24]), 85.7%; in experiment [23] (setting [25]), 72.8%.
Turning to `CCN(CC)c1ccc(/C=C/[N+](=O)[O-])cc1`, the GFP response vs DMSO in [19] is 99.5% (inactive); in experiment [19] (setting [24]), 101%; in experiment [19] (setting [25]) it was 100%; in [21], 108% (inactive). Besides, the figures for the GFP response relative to DMSO in experiment [20], in experiment [20] (setting [26]) and in [20] (setting [27]) were 130% (inactive), 131% and 132%, respectively. The GFP response, % of DMSO is 96.7% (inactive) in experiment [22], 104% (inactive) in experiment [23], 106% in experiment [23] (setting [24]) and 100% in experiment [23] (setting [25]).
With `Nc1ccc(N=Nc2ccccc2)cc1`, the GFP response vs DMSO was 98.4% (inactive) in experiment [19], 98.4% in experiment [19] (setting [24]), 96.2% in [19] (setting [25]) and 103% (inactive) in experiment [21]. Further, the GFP response relative to DMSO was 110% (inactive) in experiment [20], 106% in experiment [20] (setting [26]) and 111% in experiment [20] (setting [27]). In addition, the GFP response, % of DMSO was 93.4% (inactive) in [22], 100% (inactive) in [23], 93.8% in [23] (setting [24]) and 99.3% in [23] (setting [25]).
As to `COc1cc(/C=C/C(=O)c2c(O)n(CCc3ccccc3)c(=O)[nH]c2=O)ccc1O`, the GFP response vs DMSO in experiment [19] was 103% (inactive); in experiment [19] (setting [24]), 104%; in [19] (setting [25]), 103%; in [21], 98.8% (inactive). Further, the GFP response relative to DMSO was 90% (inactive) in [20], 90.4% in experiment [20] (setting [26]) and 88.9% in experiment [20] (setting [27]). Also, the GFP response, % of DMSO in [22] was 102% (inactive); in experiment [23] it was 115% (inactive); in experiment [23] (setting [24]), 114%; in experiment [23] (setting [25]), 112%.
As to `C=CC1CN2CCC1CC2[C@@H](OC(=O)c1ccc(OC)cc1)c1ccnc2ccccc12` (some centres not stated), the percent of DMSO control GFP in experiment [1] is 96.1% (inactive). In [3], the percent response of DMSO control was 107% (inactive). In experiment [4], the GFP response vs DMSO is 74.8% (inactive). Also, the double positive events in [5] came to 59.2%. The vesicle binding response in experiment [5] is 222% (inactive). Also, the inhibition was 4.52% (inactive) in [6]; -4.1% (inactive) in [10]; 2.8% (inactive) in [13]; 0.4% (inactive) in experiment [14]; -2% (inactive) in [15]; 5% (inactive) in experiment [17]. Besides, the superoxide response (% of plate) in [7] was 105% (inactive). The aptamer binding inhibition in [8] is -2% (inactive). Moreover, the response in [9] was 1.66% (inactive); in [11] it was -0.74% (inactive). In addition, the binding (% of control) in [12] was 109% (inactive). The efflux inhibition (fraction of control) in experiment [16] is 0.01 (inactive). Further, the differentiation response in experiment [18] was -8.19% (inactive).
Turning to `O=C(O)c1nn(Cc2ccc(Cl)cc2Cl)c2ccccc12`, the GFP response vs DMSO in [19] was 101% (inactive); in experiment [19] (setting [24]) it was 98.7%; in [19] (setting [25]), 104%; in experiment [21] it was 100% (inactive). The GFP response relative to DMSO was 103% (inactive) in experiment [20], 100% in experiment [20] (setting [26]) and 102% in [20] (setting [27]). Further, the GFP response, % of DMSO is 99.2% (inactive) in [22], 93.9% (inactive) in experiment [23], 91.5% in [23] (setting [24]) and 94.4% in [23] (setting [25]).

Usually inhibition stands for the drop in the measured response relative to a control, in per cent.

Source of the values: PubChem BioAssay.
